The list shows a part of the results. A number with no mark means an inactive call. No stated cut-off is given here; in the data, active means EC50 below about 30 µM; inactive means the rest.
Assay: H2O2 producers via compound redox cycling – biochemical, 0.5 mM DTT, Cdc25B catalytic domain, artefact control, dose response (AID 682)
Conditions: cell-free redox cycling H2O2 generation

Compound	EC50 [µM]
COc1cccc2c(C)c(C(=O)O)[nH]c12	> 50
c1ccc(CSc2nnc(-c3ccco3)c(-c3ccco3)n2)cc1	> 50

From PubChem BioAssay AID682 (University of Pittsburgh Molecular Library Screening Center, 2007)
